Laboratory results taken from the supplement of paper PMC12282887.
± gives the standard deviation of the averaged measurements.

What was measured:
Assay in all cases: promoter activity interaction Z-score (Lux/OD deviation from empty-vector control); higher = stronger promoter induction by the compound
[1] = tested on: E. coli BW25113 acrABp lux reporter
Summary of the method: (§1)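 Wild-type E. coli BW25113 and three single-gene deletion strains, each carrying a low-copy luxCDABE promoter reporter, were grown at 37°C in 40 µl LB Lennox per well of a 384-well plate. Every compound was applied at four 1:2 dilutions in biological duplicates, and OD600 and luminescence were read every 30 min for 12 h. Integration covered 0–8 h for wild type and 1–9 h for deletion strains, and wells under 10% of the median growth value were removed. Scores are Z-transformed residuals of growth-normalised luminescence fitted against a control.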

[2] = tested on: E. coli BW25113 marRABp lux reporter
Summary of the method: as §1

[3] = tested on: E. coli BW25113 micFp lux reporter
Summary of the method: as §1

[4] = tested on: E. coli BW25113 ompFp lux reporter
Summary of the method: as §1

[5] = tested on: E. coli BW25113 robp lux reporter
Summary of the method: as §1

[6] = tested on: E. coli BW25113 soxSp lux reporter
Summary of the method: as §1

[7] = tested on: E. coli BW25113 tolCp lux reporter
Summary of the method: as §1

[8] = 7 µg/ml, genetic background: wild type
[9] = 7 µg/ml, genetic background: ΔmarA
[10] = 7 µg/ml, genetic background: Δrob
[11] = 7 µg/ml, genetic background: ΔsoxS
[12] = 14 µg/ml, genetic background: wild type
[13] = 14 µg/ml, genetic background: ΔmarA
[14] = 14 µg/ml, genetic background: Δrob
[15] = 14 µg/ml, genetic background: ΔsoxS
[16] = 28 µg/ml, genetic background: wild type
[17] = 28 µg/ml, genetic background: ΔmarA
[18] = 28 µg/ml, genetic background: Δrob
[19] = 28 µg/ml, genetic background: ΔsoxS
[20] = 56.1 µg/ml, genetic background: wild type
[21] = 56.1 µg/ml, genetic background: ΔmarA
[22] = 56.1 µg/ml, genetic background: Δrob
[23] = 56.1 µg/ml, genetic background: ΔsoxS

COc1cc(NS(=O)(=O)c2ccc(N)cc2)ncn1 [Sulfamonomethoxine]
promoter activity interaction Z-score [1, 8]: -0.0629 ± 0.12 | promoter activity interaction Z-score [1, 9]: -0.0827 ± 0.19 | promoter activity interaction Z-score [1, 10]: -0.194 ± 0.069 | promoter activity interaction Z-score [1, 11]: -0.131 ± 0.45 | promoter activity interaction Z-score [1, 12]: -0.0954 ± 0.051 | promoter activity interaction Z-score [1, 13]: 0.444 ± 0.69 | promoter activity interaction Z-score [1, 14]: 0.0478 ± 0.2 | promoter activity interaction Z-score [1, 15]: -0.102 ± 0.4 | promoter activity interaction Z-score [1, 16]: 0.289 ± 0.03 | promoter activity interaction Z-score [1, 17]: 0.686 ± 0.39 | promoter activity interaction Z-score [1, 18]: 0.139 ± 0.014 | promoter activity interaction Z-score [1, 19]: -0.0503 ± 0.27 | promoter activity interaction Z-score [1, 20]: 0.594 ± 0.059 | promoter activity interaction Z-score [1, 21]: 1.43 ± 0.56 | promoter activity interaction Z-score [1, 22]: 1.32 ± 0.6 | promoter activity interaction Z-score [1, 23]: 0.654 ± 0.63 | promoter activity interaction Z-score [2, 8]: 0.165 ± 0.29 | promoter activity interaction Z-score [2, 9]: 0.199 ± 0.22 | promoter activity interaction Z-score [2, 10]: 0.0754 ± 0.022 | promoter activity interaction Z-score [2, 11]: -0.0457 ± 0.27 | promoter activity interaction Z-score [2, 12]: 0.419 ± 0.21 | promoter activity interaction Z-score [2, 13]: 0.246 ± 0.58 | promoter activity interaction Z-score [2, 14]: -0.0243 ± 0.36 | promoter activity interaction Z-score [2, 15]: -0.0217 ± 0.15 | promoter activity interaction Z-score [2, 16]: 0.52 ± 0.32 | promoter activity interaction Z-score [2, 17]: 0.729 ± 0.45 | promoter activity interaction Z-score [2, 18]: 0.602 ± 0.038 | promoter activity interaction Z-score [2, 19]: 0.101 ± 0.14 | promoter activity interaction Z-score [2, 20]: 1.09 ± 0.8 | promoter activity interaction Z-score [2, 21]: 1.14 ± 0.16 | promoter activity interaction Z-score [2, 22]: 1.18 ± 0.4 | promoter activity interaction Z-score [2, 23]: 1.04 ± 0.46 | promoter activity interaction Z-score [3, 8]: -0.11 ± 0.081 | promoter activity interaction Z-score [3, 9]: -0.104 ± 0.066 | promoter activity interaction Z-score [3, 10]: 0.00985 ± 0.087 | promoter activity interaction Z-score [3, 11]: -0.0124 ± 0.09 | promoter activity interaction Z-score [3, 12]: 0.129 ± 0.024 | promoter activity interaction Z-score [3, 13]: -0.112 ± 0.13 | promoter activity interaction Z-score [3, 14]: -0.0554 ± 0.081 | promoter activity interaction Z-score [3, 15]: 0.0346 ± 0.00076 | promoter activity interaction Z-score [3, 16]: -0.113 ± 0.28 | promoter activity interaction Z-score [3, 17]: 0.0381 ± 0.13 | promoter activity interaction Z-score [3, 18]: -0.0788 ± 0.15 | promoter activity interaction Z-score [3, 19]: -0.00695 ± 0.03 | promoter activity interaction Z-score [3, 20]: 0.345 ± 0.27 | promoter activity interaction Z-score [3, 21]: -0.0779 ± 0.035 | promoter activity interaction Z-score [3, 22]: 0.446 ± 0.3 | promoter activity interaction Z-score [3, 23]: 0.145 ± 0.15 | promoter activity interaction Z-score [4, 8]: 0.897 ± 1 | promoter activity interaction Z-score [4, 9]: 0.44 ± 0.78 | promoter activity interaction Z-score [4, 10]: 0.229 ± 0.2 | promoter activity interaction Z-score [4, 11]: 0.152 ± 0.17 | promoter activity interaction Z-score [4, 12]: 0.907 ± 0.69 | promoter activity interaction Z-score [4, 13]: 0.36 ± 0.52 | promoter activity interaction Z-score [4, 14]: 0.708 ± 0.82 | promoter activity interaction Z-score [4, 15]: 0.102 ± 0.078 | promoter activity interaction Z-score [4, 16]: 1.05 ± 0.98 | promoter activity interaction Z-score [4, 17]: 1.11 ± 0.74 | promoter activity interaction Z-score [4, 18]: 0.731 ± 0.18 | promoter activity interaction Z-score [4, 19]: 0.341 ± 0.13 | promoter activity interaction Z-score [4, 20]: 2.04 ± 0.99 | promoter activity interaction Z-score [4, 21]: 2.09 ± 0.78 | promoter activity interaction Z-score [4, 22]: 2.95 ± 1.7 | promoter activity interaction Z-score [4, 23]: 1.94 ± 0.43 | promoter activity interaction Z-score [5, 8]: 1.09 ± 0.49 | promoter activity interaction Z-score [5, 9]: 0.0134 ± 0.083 | promoter activity interaction Z-score [5, 10]: -0.027 ± 0.51 | promoter activity interaction Z-score [5, 11]: -0.114 ± 0.21 | promoter activity interaction Z-score [5, 12]: 1.2 ± 0.46 | promoter activity interaction Z-score [5, 13]: -0.0907 ± 0.34 | promoter activity interaction Z-score [5, 14]: 0.416 ± 0.81 | promoter activity interaction Z-score [5, 15]: -0.326 ± 0.46 | promoter activity interaction Z-score [5, 16]: 0.911 ± 0.12 | promoter activity interaction Z-score [5, 17]: 1.16 ± 0.43 | promoter activity interaction Z-score [5, 18]: 0.643 ± 0.1 | promoter activity interaction Z-score [5, 19]: 0.227 ± 0.12 | promoter activity interaction Z-score [5, 20]: 2 ± 0.41 | promoter activity interaction Z-score [5, 21]: 2.2238 ± 0.0018 | promoter activity interaction Z-score [5, 22]: 1.45 ± 0.23 | promoter activity interaction Z-score [5, 23]: 1.99 ± 0.18 | promoter activity interaction Z-score [6, 8]: -0.238 ± 0.08 | promoter activity interaction Z-score [6, 9]: -0.23 ± 0.096 | promoter activity interaction Z-score [6, 10]: -0.34 ± 0.09 | promoter activity interaction Z-score [6, 11]: -0.327 ± 0.54 | promoter activity interaction Z-score [6, 12]: -0.126 ± 0.13 | promoter activity interaction Z-score [6, 13]: -0.374 ± 0.052 | promoter activity interaction Z-score [6, 14]: -0.287 ± 0.064 | promoter activity interaction Z-score [6, 15]: -0.322 ± 0.51 | promoter activity interaction Z-score [6, 16]: -0.403 ± 0.15 | promoter activity interaction Z-score [6, 17]: -0.289 ± 0.029 | promoter activity interaction Z-score [6, 18]: -0.503 ± 0.07 | promoter activity interaction Z-score [6, 19]: -0.224 ± 0.42 | promoter activity interaction Z-score [6, 20]: -0.28 ± 0.14 | promoter activity interaction Z-score [6, 21]: -0.0803 ± 0.1 | promoter activity interaction Z-score [6, 22]: -0.502 ± 0.17 | promoter activity interaction Z-score [6, 23]: -0.113 ± 0.36 | promoter activity interaction Z-score [7, 8]: -0.23 ± 0.84 | promoter activity interaction Z-score [7, 9]: 0.608 ± 0.35 | promoter activity interaction Z-score [7, 10]: 0.27 ± 0.051 | promoter activity interaction Z-score [7, 11]: -0.223 ± 1.2 | promoter activity interaction Z-score [7, 12]: 1.12 ± 0.49 | promoter activity interaction Z-score [7, 13]: -0.382 ± 0.79 | promoter activity interaction Z-score [7, 14]: -0.826 ± 0.66 | promoter activity interaction Z-score [7, 15]: 0.183 ± 1.1 | promoter activity interaction Z-score [7, 16]: -0.0377 ± 0.24 | promoter activity interaction Z-score [7, 17]: 1.63 ± 0.99 | promoter activity interaction Z-score [7, 18]: -0.142 ± 0.15 | promoter activity interaction Z-score [7, 19]: 0.453 ± 0.22 | promoter activity interaction Z-score [7, 20]: 0.726 ± 1 | promoter activity interaction Z-score [7, 21]: 0.457 ± 1.5 | promoter activity interaction Z-score [7, 22]: -0.189 ± 0.24 | promoter activity interaction Z-score [7, 23]: 0.283 ± 0.55
